Assay results as given in PubChem BioAssay.
Values without a mark were called inactive.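 Rule for the calls: active = at least 20% inhibition of 6-phosphogluconate dehydrogenase activity; inactive = the rest.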

target: 6-phosphogluconate dehydrogenase, decarboxylating (Homo sapiens) (UniProt P52209); experiment: inhibition of human phosphogluconate dehydrogenase – biochemical, recombinant enzyme, NADPH absorbance, primary screen (AID 1159550); conditions: recombinant 6PGD, NADPH absorbance 341 nm; at 10 µM; active compounds read high
Sequence (P52209 whole entry, looked up): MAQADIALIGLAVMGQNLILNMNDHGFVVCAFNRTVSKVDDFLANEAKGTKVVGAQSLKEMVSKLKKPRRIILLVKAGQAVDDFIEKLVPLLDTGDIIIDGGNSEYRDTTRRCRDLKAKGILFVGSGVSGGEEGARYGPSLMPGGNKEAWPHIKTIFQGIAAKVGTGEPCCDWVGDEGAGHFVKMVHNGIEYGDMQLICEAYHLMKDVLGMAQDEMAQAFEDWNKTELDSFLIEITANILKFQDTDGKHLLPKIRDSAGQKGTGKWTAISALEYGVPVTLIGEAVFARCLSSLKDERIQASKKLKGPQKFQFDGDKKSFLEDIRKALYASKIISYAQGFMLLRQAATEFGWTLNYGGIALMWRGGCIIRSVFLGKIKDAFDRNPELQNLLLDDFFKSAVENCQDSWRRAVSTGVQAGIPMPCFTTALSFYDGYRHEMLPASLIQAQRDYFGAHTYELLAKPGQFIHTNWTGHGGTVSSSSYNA

`CC(C)c1c(O)ccc2c1CC[C@H]1C(C)(C)CCC[C@]21C` was tested. Which inhibition did it give?
The inhibition was -7.32%.

`Cn1c(=O)[nH]c2nc[nH]c2c1=O` was tested. Which inhibition did it give?
Its inhibition is -4.63%.

Which inhibition does the source give for `CC(=O)OC(C)(C)[C@@H]1Cc2cc3ccc(=O)oc3cc2O1` here?
The inhibition was 2.42%.

Which inhibition does the source give for `CC(=O)O[C@H]1CC[C@@]2(C)C(=CC(=O)[C@H]3[C@@H]4CC[C@H]([C@H](C)CCCC(C)C)[C@@]4(C)CC[C@@H]32)C1` here?
Its inhibition is -8.76%.

With `CC[C@H](CC[C@@H](C)[C@H]1CC[C@H]2[C@@H]3CC=C4C[C@@H](OC(C)=O)CC[C@]4(C)[C@H]3CC[C@]12C)C(C)C` as the molecule, how does the inhibition read?
The inhibition was 9.08%.

How did the inhibition turn out when `C[C@H]1[C@H](C)CC[C@]2(CO)CC[C@]3(C)C(=CC[C@@H]4[C@@]5(C)CC[C@H](O)C(C)(C)[C@@H]5CC[C@]43C)[C@H]12` was run?
The inhibition was -50.4%.

Which inhibition does the source give for `COC1=C(O)c2cc3oc(C(C)=O)c(O)c3c(O)c2C(=O)C1=O` here?
Its inhibition is 1.87%.

With `CCCCCC/C=C\CCCCCCCc1cccc(O)c1C(=O)O` as the molecule, how does the inhibition read?
Its inhibition is 0.888%.

`COc1cc(O)c2c(=O)c(O)c(-c3ccc(O)c(O)c3)oc2c1` was tested. Which inhibition did it give?
Its inhibition is 4.95%.

Which inhibition does the source give for `CC(=O)CC(=O)CCC(=O)O` here?
The inhibition was 9.16%.

With `CC(=O)/C=C\[C@@H]1[C@@]2(C)CCCC(C)(C)C2CC[C@@]1(C)O` (some centres undefined) as the molecule, how does the inhibition read?
The inhibition was 14.1%.

With `O=C(Cc1ccccc1)NO` as the molecule, how does the inhibition read?
The inhibition was -18.4%.

Which inhibition does the source give for `CC1(C)CC[C@]2(C(=O)O)CC[C@]3(C)C(=CC[C@@H]4[C@@]5(C)CC[C@H](O)[C@@](C)(CO)[C@@H]5CC[C@]43C)[C@@H]2C1` here?
Its inhibition is -1.09%.

With `CC(=O)O[C@@H]1c2c(ccc3ccc(=O)oc23)OC(C)(C)[C@@H]1OC(=O)CC(C)C` as the molecule, how does the inhibition read?
The inhibition was -10.5%.

For `COc1cc(C/C=C/c2ccccc2)c(OC)cc1O`, which inhibition is on record?
Its inhibition is 9.29%.

`CC1(C)C(=O)C=C[C@@]2(C)C1C=C[C@]1(C)C2CC[C@@]2(C)[C@H](c3ccoc3)OC(=O)C3OC321` (some centres undefined) was tested. Which inhibition did it give?
Its inhibition is -14.8%.

Which inhibition does the source give for `C[N+]1(C)C[C@H](O)C[C@H]1C(=O)[O-]` here?
Its inhibition is 0.213%.

For `COc1cc(/C=C/CO)ccc1O`, which inhibition is on record?
The inhibition was 17.3%.

Which inhibition does the source give for `CC1/C(=N/O)C[C@@H]2C[C@H]1C2(C)C` (some centres undefined) here?
The inhibition was -7.59%.

With `CC(=O)NC(Cc1c[nH]c2ccccc12)C(=O)O` (centres undefined) as the molecule, how does the inhibition read?
Its inhibition is -6.76%.

`CC(=O)O[C@@H]1C[C@H]2C(C)(C)[C@@H](O)CC[C@]2(C)[C@H]2CC[C@@]3(C)[C@H](c4ccoc4)OC(=O)[C@H]4O[C@]43[C@@]21C` was tested. Which inhibition did it give?
Its inhibition is -6.19%.

Which inhibition does the source give for `O=C(Cc1cccs1)N[C@@H]1C(=O)N2C(C(=O)[O-])=C(C[n+]3ccccc3)CS[C@H]12` here?
The inhibition was 0.514%.

Which inhibition does the source give for `Cc1cc(=O)c2c(O)cc(O)c(C)c2o1` here?
Its inhibition is 9.08%.

`COC(=O)C[C@H]1C(C)(C)C2(O)OC34CC2C(=O)[C@]1(C)C3CC[C@]1(C)C4=CC(=O)O[C@H]1c1ccoc1` (some centres undefined) was tested. Which inhibition did it give?
Its inhibition is 4.12%.

Which inhibition does the source give for `C=C1C2CCC3(C)C(c4ccoc4)OC(=O)CC13OC1CC(=O)C(C)(C)C(CC(=O)OC)C12C` (centres undefined) here?
Its inhibition is -8.25%.

Which inhibition does the source give for `O=c1cc(-c2ccc(O)cc2)oc2cc(O[C@@H]3O[C@H](CO)[C@@H](O)[C@H](O)[C@H]3O)cc(O)c12` here?
The inhibition was -5.65%.

`Cc1cc(O)c2c(c1O)C(=O)c1c(O)cc(C)c(O)c1C2=O` was tested. Which inhibition did it give?
The inhibition was 2.78%.

With `COc1ccc2c(c1)OC/C(=C/c1ccc(OC)c(OC)c1)C2=O` as the molecule, how does the inhibition read?
The inhibition was -0.769%.

How did the inhibition turn out when `COc1c(-c2ccccc2)oc2c(ccc3occc32)c1=O` was run?
Its inhibition is -3.15%.

Which inhibition does the source give for `COc1cc(O)c2c(=O)cc(-c3ccc(OC)c(-c4c(O)cc(O)c5c(=O)cc(-c6ccc(O)cc6)oc45)c3)oc2c1` here?
Its inhibition is -1.48%.

For `COc1ccc(-c2cc(=O)c3ccccc3o2)cc1OC`, which inhibition is on record?
Its inhibition is -3.02%.

With `N[C@@H](CCC(=O)N[C@@H](CSC(CC(=O)O)C(=O)O)C(=O)NCC(=O)O)C(=O)O` (some centres undefined) as the molecule, how does the inhibition read?
Its inhibition is 6.35%.

For `COc1ccc2c(c1)CC[C@@H]1[C@@H]2CC[C@]2(C)[C@@H](O)CC[C@@H]12`, which inhibition is on record?
Its inhibition is -8.02%.

How did the inhibition turn out when `CCC(=O)OC1[C@@H]2CC3=C4CC(=O)O[C@@H](c5ccoc5)[C@]4(C)CCC3[C@@](C)(C2=O)[C@@H](CC(=O)OC)C1(C)C` (some centres undefined) was run?
Its inhibition is -1.17%.

`NC(=O)NCCC[C@H](N)C(=O)O` was tested. Which inhibition did it give?
Its inhibition is 15.5%.

Which inhibition does the source give for `C[C@@H]1CC[C@H]2[C@](C)(CO)[C@@H](O)CC[C@]2(C)[C@@]12CC[C@@](CO)(CCO)O2` here?
The inhibition was -5.82%.

With `COc1c(O)cc2c(-c3ccccc3)cc(=O)oc2c1OC` as the molecule, how does the inhibition read?
The inhibition was -3.61%.

How did the inhibition turn out when `CC1(C)C[C@@H]2C(=O)CC[C@H]3O[C@]3(C)CC[C@H]21` was run?
The inhibition was 14.4%.

Which inhibition does the source give for `O=C(O)CN(CC(=O)O)Cc1cc2c(cc1O)Oc1cc(O)c(CN(CC(=O)O)CC(=O)O)cc1C21OC(=O)c2ccccc21` here?
Its inhibition is -1.59%.
